What all share (assay): NCI-60 one-dose screen, 48 h (100 = growth as untreated, 0 = no growth, -100 = all killed)
What all share (details): 10 µM unless noted

The subject of experiment [1] is NCI-H23 lung.
Experiment [2] concerns NCI-H226 lung.
Experiment [3] has as its system NCI-H322M lung.
In experiment [4] the test system is HOP-62 NSCLC.
Experiment [5] deals with NCI-H460 lung.
In experiment [6] the test system is HOP-92 NSCLC.
Experiment [7] has as its system NCI-H522 lung.
For experiment [8], the system named is A549/ATCC NSCLC.
Experiment [9] relates to 786-0 renal.
Experiment [10] concerns COLO 205 colon.
For experiment [11], the system named is DU-145 prostate.
Experiment [12] concerns MALME-3M melanoma.
The subject of experiment [13] is MDA-MB-231 breast.
Experiment [14] relates to RXF 393 renal.
In experiment [15] the test system is SF-268 CNS.
For experiment [16], the system named is SF-295 CNS.
In experiment [17] the test system is SF-539 CNS.
The subject of experiment [18] is UACC-257 melanoma.
Experiment [19] concerns M14 melanoma.

This is part of a sample that, as a whole, favours compounds with a hit. Of some 83,000 tested, about 20% had one in any assay.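 Single-dose data. Exposure time 48 hours. Values below 10 considered active.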 Values without a mark were called inactive. The source made the active and inactive calls.

Turning to `O=C1c2cccc3c(-c4ccc5c(c4)ncn5C4CCCCC4)ccc(c23)C(=O)N1c1nc2ccccc2s1`, the growth was 86.4% in experiment [1]; 84.1% in [2]; 91.7% in experiment [3]; 82% in experiment [4]; 94.8% in [5]; 76% in experiment [6]. Moreover, the growth in [7] was 78.2%; in experiment [8] it was 100%; in [9], 93%; in experiment [10], 89.8%; in experiment [11], 105%; in [12], 93%. The growth in experiment [13] is 74%; in [14] it was 105%; in experiment [15], 94.1%; in [16] it was 90.4%; in experiment [17], 95.7%; in experiment [18] it was 101%. Also, the growth in [19] is 93.8%.

As to `COC1=CC(=O)c2ccccc2C1=O`, the growth is 48.9% in experiment [1]; 104% in [2]; 94.9% in [3]; 44.9% in experiment [4]; 106% in [5]; 127% in experiment [6]. The growth in experiment [7] was 77.8%; in [8], 97.4%; in experiment [9], 105%; in [10], 117%; in [11], 88.8%; in experiment [12], 72.4%. For the same compound, the growth in experiment [13] was 99.1%; in experiment [14] it was 118%; in experiment [15], 102%; in experiment [16], 104%; in experiment [17] it was 124%; in experiment [18], 59.9%. For the same compound, the growth in experiment [19] was 87.2%.

On to `COc1ccc(/C=C2\COc3ccc(-c4ccccc4)cc3C2=O)c(OC)c1`, for which the growth is 77.9% in experiment [1]; 86.6% in [2]; 90.2% in [3]; 120% in experiment [4]; 83.4% in [5]; 109% in [6]. Besides, the growth is 39.7% in experiment [7]; 90.9% in experiment [8]; 83.2% in [9]; 124% in experiment [10]; 102% in experiment [11]; 91.6% in experiment [12]. For the same compound, the growth in experiment [13] was 93%; in experiment [14], 83%; in experiment [15] it was 97.7%; in experiment [16], 190%; in experiment [17] it was 97.3%; in experiment [18], 82.8%. Also, the growth in experiment [19] was 92.6%.

For the compound `CCc1c2c(nc3ccc(OCc4ccc(B(O)O)cc4)cc13)-c1cc3c(c(=O)n1C2)COC(=O)[C@]3(O)CC`, the growth in experiment [1] is -35.8% (active); in experiment [2], -21.4% (active); in [3] it was 15.7%; in [4], -17% (active); in [5] it was 2.12% (active); in experiment [6], -4.54% (active). The growth in experiment [7] was -9.3% (active); in [8], 7.22% (active); in [9], -13.7% (active); in experiment [10], 13.6%; in [11], 9.26% (active); in experiment [12], -7.08% (active). Further, the growth in experiment [13] is 28.8%; in experiment [14] it was -45.5% (active); in [15] it was 7.54% (active); in experiment [16], 1.47% (active); in experiment [17], -7.49% (active); in experiment [18], -12.2% (active). Further, the growth in experiment [19] is 1.07% (active).

As for `O=C(Cn1c(C(=O)c2ccccc2)nc2ccccc21)c1ccc(F)cc1`, the growth in [1] was 67.3%; in [2], 84%; in experiment [3], 75%; in [4] it was 78.2%; in experiment [5] it was 98.6%; in experiment [6], 77.3%. The growth in experiment [7] was -9.34% (active); in experiment [8], 79.3%; in [9], 75.9%; in [10], 119%; in experiment [11] it was 96.6%; in [12], 57.2%. Moreover, the growth in experiment [13] is 46.7%; in experiment [14], 45.5%; in experiment [15], 73.3%; in experiment [16] it was 62.9%; in experiment [17], 78.8%; in experiment [18] it was 75.2%. The growth in experiment [19] is 44%.

As to `N#C/C(=C\c1c(-c2ccccc2)[nH]c2ccccc12)C(=O)c1ccc(Cl)cc1`, the growth is 36.9% in [1]; 69% in experiment [2]; 61.8% in experiment [3]; 41.4% in experiment [4]; 18.2% in experiment [5]; 55.2% in experiment [6]. The growth in experiment [7] was 35.3%; in [8] it was 48.8%; in experiment [9] it was 44.6%; in experiment [10], 41.6%; in [11], 28.3%; in experiment [12], 37.2%. Further, the growth was 49.9% in [13]; 29.2% in [14]; 51.4% in [15]; 32.1% in [16]; -39.7% (active) in experiment [17]; 68.2% in [18]. Further, the growth in experiment [19] was 41%.

With `Cc1ccc(NS(=O)(=O)c2ccc(-c3cnc(C4CC4)o3)cc2)cc1C(F)(F)F`, the growth in experiment [1] was 72.8%; in experiment [2], 77.9%; in [3], 88.7%; in experiment [4], 60.7%; in [5] it was 55.8%; in experiment [6], 83.3%. For the same compound, the growth was 39.9% in experiment [7]; 55.2% in [8]; 85.5% in experiment [9]; 67.5% in [10]; 87.1% in [11]; 65.8% in experiment [12]. Also, the growth is 78.8% in experiment [13]; 69.4% in experiment [14]; 77.5% in [15]; 43.6% in experiment [16]; 65.5% in [17]; 73.7% in experiment [18]. The growth in experiment [19] is 48.6%.

`NS(=O)(=O)c1ccc(CCN2C(=O)c3cc(Cl)c(Cl)cc3C2=O)cc1`: the growth was 105% in [1]; 106% in experiment [2]; 97.8% in [3]; 102% in [4]; 109% in experiment [5]; 104% in experiment [6]. For the same compound, the growth was 86.5% in experiment [7]; 105% in experiment [8]; 96.7% in experiment [9]; 115% in experiment [10]; 104% in experiment [11]; 110% in [12]. The growth in [13] is 107%; in experiment [14], 120%; in experiment [15], 98.1%; in experiment [16], 99.7%; in experiment [17] it was 106%; in [18] it was 99.7%. Also, the growth in experiment [19] is 106%.
